# Measured values published in PubChem BioAssay (NCATS).
# A number with no mark means an inactive call. Inconclusive results are not listed. Where a call stands in place of a potency, no number is given. The source made the active and inactive calls. Unless noted, calls come from the whole dose curve; as a rule, active = well fitted curve in the direction sought with a large enough effect; inconclusive = small, poorly fitted or top-dose-only effect, or another doubt; inactive = no such curve, though single readings can be large; an effect the other way counts as inactive or inconclusive.
# Tests used:
# [1] = Cell Viability - BJ (AID 421; calls by dose curve;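 note: potency is the fitted concentration of half-maximal effect; cells exposed to compound for 40 hours at 37 °C before readout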); conditions: BJ fibroblast viability, qHTS
# How it was run: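 Normal human BJ foreskin fibroblasts, 1500/well in complete medium, treated 40 hr at 37 °C. Cellular ATP by CellTiter-Glo luminescence; normalized to DMSO and 100 uM tamoxifen, AC50 from Hill fit.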
# [2] = Cell Viability - Hek293 (AID 427;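 active = compounds whose dose-response curve shows a full or clear partial loss of cell viability, called from curve shape rather than a numeric limit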;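 note: potency is the fitted concentration of half-maximal effect; cells exposed to compound for 40 hours at 37 °C before reading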); conditions: qHTS
# How it was run: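 HEK293 cells in complete medium were exposed to compound for 40 hr at 37 °C, then cellular ATP was read by CellTiter-Glo luminescence. Data were normalized to DMSO (basal) and 100 uM tamoxifen (100% inhibition), and AC50 came from Hill fits.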
# [3] = Cell Viability - MRC5 (AID 434; calls by dose curve;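 note: potency is the fitted concentration of half-maximal effect; potency reflects cytotoxicity seen as loss of intracellular ATP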); conditions: MRC5 lung fibroblast viability, qHTS
# How it was run: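 AC50 values come from Hill-equation fits of intracellular ATP loss, measured by CellTiter-Glo luminescence. Normal lung fibroblasts (MRC5) had 40 hr compound treatment at 37 C, normalized between DMSO and 100 uM tamoxifen.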
# [4] = Cell Viability - SK-N-SH (AID 435; calls by dose curve;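 note: potency is the fitted concentration of half-maximal effect; compound exposure lasted 40 h at 37 °C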); conditions: SK-N-SH neuroblastoma cell viability qHTS
# How it was run: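 Cells seeded at 1500 per well and incubated 5 hr at 37 °C. Compound added, then 40 hr at 37 °C. CellTiter-Glo added, 20 min at room temperature, luminescence read.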
# [5] = Cell Viability - N2a (AID 540); conditions: N2a mouse neuroblastoma cell viability; activity change, negative = cytotoxicity: at 92.2 µM (top of the series); note: potency is the fitted concentration of half-maximal effect; nearly all actives have a fitted effect of over 45% in size
# How it was run: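 In this qHTS cytotoxicity screen, ATP-dependent luciferase luminescence reports viable N2a cells after a 40 hr compound exposure in complete culture medium. Potencies are AC50 values from standard Hill equation fits.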
# [6] = Cell Viability - NIH 3T3 (AID 541); conditions: NIH 3T3 cell viability, qHTS; activity change, negative = cytotoxicity: at 92.2 µM (top of the series); note: potency is the fitted concentration of half-maximal effect; nearly all actives have a fitted effect of over 25% in size
# How it was run: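 In this cytotoxicity screen, acute toxicity is scored as an ATP drop measured by CellTiter-Glo in NIH 3T3 fibroblasts following a 40 hr, 37 °C incubation with compound.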
# [7] = Cell Viability - Renal Proximal Tubule (AID 545); conditions: renal proximal tubule cells viability, primary cells of rat origin; activity change, negative = cytotoxicity: at 91.7 µM (top of the series); note: nearly all actives have a fitted effect of over 40% in size
# How it was run: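 Cytotoxicity is scored as a concentration-dependent drop in cellular ATP in primary rat renal proximal tubule cells exposed for 40 hr. AC50 derives from Hill modelling.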
# [8] = Cellular Toxicity (caspase-3) HepG2 (AID 654); conditions: HepG2 caspase-3 activation, luminescence; series mostly up to 92.2 µM;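 note: cells exposed to compound for 16 hours before reading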
# How it was run: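 Concentration-response AC50 values reflect caspase-3/7 induction in HepG2 cells after 16 hours of compound exposure, quantified by luminescence from liberated aminoluciferin and referenced to 100 uM tamoxifen as full stimulation.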
# [9] = Cellular Toxicity (caspase-3) Jurkat (AID 655); conditions: Jurkat caspase-3 activation, luminescence; caspase-3 activation: at 92.2 µM (top of the series), DMSO = 0%, tamoxifen = 100%;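 note: cells exposed to compound for 16 h at 37 °C before reading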
# How it was run: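 Caspase 3/7 activation is scored as increased luminescence in Jurkat cells cultured with compound for 16 hours in complete medium. AC50 values come from Hill fits of qHTS concentration-response data normalized to DMSO and 100 uM tamoxifen controls.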
# [10] = Cellular Toxicity (caspase-3) HUV-EC-C (AID 656); conditions: HUV-EC-C cells, caspase-3 activation (apoptosis); series mostly up to 92.2 µM
# How it was run: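 Read-out: luminescence proportional to caspase 3/7 activity, measured 20 min after adding Caspase-Glo 3/7 reagent. Cells (HUV-EC-C) had received compound for 16 hr at 37°C. Increases relative to DMSO and 100 uM tamoxifen gave concentration-response AC50 values.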
# [11] = Cellular Toxicity (caspase-3) SHSY5Y (AID 657); conditions: SH-SY5Y caspase-3 activation; series mostly up to 91.7 µM
# How it was run: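 Cells plated and incubated 5 h at 37 °C, dosed over a concentration range, incubated 16 h, then given Caspase-Glo 3/7 reagent for 1 h at room temperature before luminescence reading. Staurosporine (10 uM) defined full stimulation.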
# [12] = Cellular Toxicity (caspase-3) BJ (AID 658); conditions: BJ fibroblasts, luminescence; Potency: caspase-3 activation; series mostly up to 91.7 µM
# How it was run: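 Caspase-Glo 3/7 luminescence, read 1 hr after reagent at room temperature, in normal BJ fibroblasts exposed 16 hours at 37 °C. AC50 values from Hill-equation concentration-response, scaled between DMSO basal and 10 uM staurosporine as 100%.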
# [13] = Cellular Toxicity (caspase-3) MRC-5 (AID 659); conditions: MRC-5 cells, luminescence, normalized: DMSO 0%, 10 µM staurosporine 100%; series mostly up to 91.7 µM
# How it was run: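 Luminescent Caspase-Glo 3/7 read-out (1 h, room temperature) after a 16 h, 37 °C compound exposure of MRC-5 lung fibroblasts at 1500 cells/well. Concentration-response AC50 from Hill equation; 0% DMSO, 100% 10 uM staurosporine.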
# [14] = Cellular Toxicity (caspase-3) Mesangial (AID 660); conditions: mesangial cells, normalized: DMSO 0%, 100 µM tamoxifen 100%; at 91.7 µM (top of the series);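 note: cells exposed to compound for 16 h before the caspase read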
# How it was run: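 AC50 values come from Hill-equation fits of caspase 3/7 activation, measured as Caspase-Glo luminescence in human glomerular mesangial cells exposed to compound for 16 h at 37 °C; 100% set by 100 uM tamoxifen.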
# [15] = Cellular Toxicity (caspase-3) H-4-II-E (AID 663); conditions: H-4-II-E rat hepatoma; Potency: caspase-3 activation; caspase-3 activation: at 92.2 µM (top of the series), scaled: DMSO 0%, 100 µM tamoxifen 100%;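 note: cells exposed to compound for 16 hr before readout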
# How it was run: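 Caspase 3/7 activation measured by luminescent aminoluciferin substrate cleavage after 16 hr compound treatment of H-4-II-E cells in complete medium. Increase normalized between DMSO (basal) and 100 uM tamoxifen (100%); Hill-equation AC50 from concentration-response.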
# [16] = Cellular Toxicity (caspase-3) Hek293 (AID 664); conditions: HEK293 caspase-3 activation, DMSO = 0%, 100 µM tamoxifen = 100%; at 92.2 µM (top of the series);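 note: cells exposed to compound for 16 h at 37 °C before readout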
# How it was run: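 Apoptosis readout: Caspase-Glo 3/7 signal in human HEK293 cells following 16-hour compound incubation. Responses scaled between DMSO baseline and 100 uM tamoxifen.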
# [17] = Cellular Toxicity (caspase-3) N2a (AID 665); conditions: N2a cells, luminescence; Potency: caspase-3 activation; series mostly up to 92.2 µM;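 note: compound exposure lasted 16 h at 37 °C before readout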
# How it was run: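 Concentration-response qHTS: compound-induced caspase-3/7 luminescence in N2a cells (16 h, 37 °C), relative to DMSO and 10 uM staurosporine controls; AC50 obtained using the standard Hill equation.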
# [18] = Cellular Toxicity (caspase-3) NIH 3T3 (AID 666); conditions: NIH 3T3 caspase-3 activation, apoptosis/toxicity; series mostly up to 92.2 µM
# How it was run: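 Activity: caspase-3/7 induction, NIH 3T3 cells, 16 hr treatment at 37°C, luminescent Caspase-Glo detection; AC50 via Hill equation.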
# [19] = Cellular Toxicity (caspase-3) Renal Proximal Tubule (AID 667); conditions: renal proximal tubule cells, primary cells freshly taken from rat, solvent-only wells 0%, staurosporine 100%; series mostly up to 91.7 µM;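 note: cells exposed to compound for 16 hours at 37 °C before detection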
# How it was run: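 In qHTS format, rat primary proximal tubule cells seeded at 1000 per well are exposed to compounds for 16 hours at 37 °C. An increase in Caspase-Glo 3/7 luminescence indicates caspase activation.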
# [20] = target: Cytochrome P450 3A4 (Homo sapiens) (UniProt P08684); experiment: qHTS Assay for Inhibitors and Substrates of Cytochrome P450 3A4 (AID 884); conditions: recombinant CYP3A4, Luciferin-PPXE luminescence; series mostly up to 57.1 µM; note: potency is the fitted concentration of half-maximal effect; nearly all actives have a fitted effect of over 50% in size
# Chain of Cytochrome P450 3A4 (Homo sapiens) (P08684 whole entry, looked up): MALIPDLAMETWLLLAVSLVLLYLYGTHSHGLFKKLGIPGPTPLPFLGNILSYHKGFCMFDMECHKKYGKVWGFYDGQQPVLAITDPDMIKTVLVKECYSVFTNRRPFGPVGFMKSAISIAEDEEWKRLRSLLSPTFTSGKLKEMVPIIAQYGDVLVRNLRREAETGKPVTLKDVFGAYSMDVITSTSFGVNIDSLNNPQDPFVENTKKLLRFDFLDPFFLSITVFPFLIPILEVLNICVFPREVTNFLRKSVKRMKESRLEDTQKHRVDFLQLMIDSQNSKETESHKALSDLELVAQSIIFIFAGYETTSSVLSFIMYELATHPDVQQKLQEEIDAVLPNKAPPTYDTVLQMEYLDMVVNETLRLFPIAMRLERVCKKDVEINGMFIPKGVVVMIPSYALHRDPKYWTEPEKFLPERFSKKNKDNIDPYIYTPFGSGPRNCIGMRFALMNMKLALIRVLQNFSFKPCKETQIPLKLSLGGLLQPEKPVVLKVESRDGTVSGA
# How it was run: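 Luminescent readout of luciferin produced by CYP3A4 (20 nM) dealkylation of Luciferin-PPXE, 25 uM (its KM). NADPH-driven reaction ran 60 min at RT after 10 min compound preincubation; data scaled to 57 uM ketoconazole as 100% inhibition.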
# [21] = target: Cytochrome P450 3A4 (Homo sapiens) (UniProt P08684); experiment: qHTS Assay for Activators of Cytochrome P450 3A4 (AID 885); conditions: recombinant CYP3A4, Luciferin-PPXE luminescence, 60 min; series mostly up to 57.1 µM; note: nearly all actives have a fitted effect of over 65% in size
# How it was run: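 Human CYP3A4 dealkylates Luciferin-PPXE to luciferin, which luciferase detection converts to light. Substrate was at its KM (25uM), buffer 200mM KPO4, reaction 60 min at RT.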
# [22] = MultiTox-Fluor Cytotoxicity Assay - LYMP1-001 - Dead Cells (AID 946); conditions: LYMP1-001 lymphoblastoid cells, dead-cell protease fluorescence; series mostly up to 92.2 µM
# How it was run: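 LYMP1-001 lymphoblastoid cells (2500/well) treated 16 h at 37 C. Dead-cell protease cleavage of bis-AAF-R110 read at Ex/Em 485/520. Normalized to DMSO and 15 uM tetraoctylammonium bromide; AC50 from Hill fits.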
# [23] = Cell Viability - LYMP1-002 - Assay at 16 hr (AID 948); conditions: LYMP1-002 lymphoblastoid cell viability; series mostly up to 92.2 µM
# How it was run: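 Acute cytotoxicity is scored as a concentration-dependent fall in intracellular ATP in a human lymphoblastoid line (LYMP1-002) after 16 hr compound exposure at 37 C, measured by luciferase luminescence.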
# [24] = MultiTox-Fluor Cytotoxicity Assay - LYMP1-002 - Live Cells (AID 955); conditions: LYMP1-002 lymphoblastoid live-cell protease fluorescence viability; series mostly up to 46.1 µM
# How it was run: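 In this qHTS viability format, lymphoblastoid cells (LYMP1-002, human) received compound for 16 hr at 37 C. Fluorogenic GF-AFC cleavage by viable cells was detected at 405/510 nm after 1 h at room temperature.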
# [25] = MultiTox-Fluor Cytotoxicity Assay - LYMP1-003 - Live Cells (AID 962); conditions: LYMP1-003 lymphoblastoid cells, MultiTox-Fluor live-cell protease fluorescence; series mostly up to 92.2 µM;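 note: cytotoxic hits lower the live-cell protease signal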
# How it was run: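 Human lymphoblastoid line LYMP1-003 in complete culture medium, treated 16 hr with titrated compounds. Viable cells quantified via cell-permeant GF-AFC substrate fluorescence; AC50 derived by Hill fitting.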
# [26] = Cell Viability - LYMP1-003 - Assay at 24 hr (AID 963); conditions: LYMP1-003 lymphoblastoid cell viability; series mostly up to 92.2 µM
# How it was run: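 The lymphoblastoid line was treated with titrated compounds for 24 hours, and viable cell number estimated from luciferase-based ATP luminescence.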
# [27] = Cell Viability - LYMP1-003 - Assay at 40 hr (AID 964); conditions: LYMP1-003 lymphoblastoid viability; series mostly up to 92.2 µM; note: nearly all actives have a fitted effect of over 60% in size
# How it was run: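 Acute toxicity is scored as a concentration-dependent loss of intracellular ATP in LYMP1-003 cells (2500/well, complete medium) after 40 hr at 37 C, measured by CellTiter-Glo luminescence; AC50 values derive from standard Hill modelling.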
# [28] = Cell Viability - LYMP2-003 (AID 965); conditions: LYMP2-003 lymphoblastoid cell viability; series mostly up to 92.2 µM;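 note: cells exposed to compounds for 24 h before reading; nearly all actives have a fitted effect of over 50% in size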
# How it was run: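 Acute cytotoxicity is scored as a concentration-dependent drop in intracellular ATP, measured by luciferase luminescence in human lymphoblastoid cells treated for 24 hours at 37 C. AC50 values derive from Hill-equation modelling.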
# [29] = Cell Viability - LYMP2-005 (AID 967); conditions: LYMP2-005 lymphoblastoid cell viability; series mostly up to 92.2 µM
# How it was run: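 qHTS viability screen in LYMP2-005 cells: 24 h at 37 C with compound, ATP luminescence via CellTiter-Glo, AC50 from Hill curves.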
smiles,measurement,setting,value
O=C1OC2(c3cc(Br)c(O)c(Br)c3Oc3c2cc(Br)c(O)c3Br)c2c(Cl)c(Cl)c(Cl)c(Cl)c21,Potency,[1],> 92 µM
same,Potency,[2],> 92 µM
same,Potency,[3],> 92 µM
same,Potency,[4],> 92 µM
same,Potency,[5],3.98 µM (active)
same,Potency,[6],25.1 µM (active)
same,Potency,[7],inactive
same,Potency,[8],inactive
same,Potency,[9],inactive
same,Potency,[10],inactive
same,Potency,[11],inactive
same,Potency,[12],inactive
same,outcome,[13],inactive
same,caspase-3 activation,[14],-1.97%
same,caspase-3 activation,[15],-0.639%
same,caspase-3 activation,[16],-0.811%
same,Potency,[17],inactive
same,Potency,[18],inactive
same,outcome,[19],inactive
same,Potency,[20],20 µM (active)
same,Potency,[21],inactive
same,Potency,[22],inactive
same,Potency,[23],inactive
same,Potency,[24],inactive
same,Potency,[25],inactive
same,Potency,[26],inactive
same,Potency,[27],inactive
same,Potency,[28],inactive
same,Potency,[29],inactive
